Experimental data reported in PubChem BioAssay (NCATS).
Several values for one entry are separate records, joined by “and”; a condition that tells them apart may be missing. Identical values can stand only once. Records with an inconclusive call do not appear. Activity calls are given as the source filed them. Unless noted, calls follow the shape of the dose curve; as a rule, active = well fitted curve in the direction sought with a large enough effect; inconclusive = small, poorly fitted or top-dose-only effect, or another doubt; inactive = no such curve, though single readings can be large; an effect the other way counts as inactive or inconclusive.

What was measured:
[1] = test system: Es-2; experiment: Primary qHTS to identify gynecologic anti-cancer compounds using libraries of approved drugs and bioactive compounds (AID 1345084); conditions: Gynecologic cancer cell panel viability, ATPlite luminescence, 48 h; series mostly up to 57.5 µM; also: nearly all actives have a fitted effect of over 55% in size; also: potency is read from the fitted curve at half-maximal effect
Summary of the method: (§1)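 ATP-based viability (ATPlite), 1,000 cells/well, 16 h pre-incubation, 48 h compound at 37 C, 5% CO2, 15 min RT before read.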

[2] = test system: HeLa; experiment: as above; conditions: Gynecologic cancer cell panel viability, ATPlite luminescence, 48 h; series mostly up to 57.5 µM
Summary of the method: as §1

[3] = test system: Hek293T; experiment: as above; conditions: Gynecologic cancer cell panel viability, ATPlite luminescence, 48 h, control line for the selectivity index; series mostly up to 57.5 µM
Summary of the method: as §1

[4] = test system: JEG-3; experiment: as above; conditions: Gynecologic cancer cell panel viability, ATPlite luminescence, 48 h; series mostly up to 57.5 µM
Summary of the method: as §1

[5] = test system: SKOV3; experiment: as above; conditions: Gynecologic cancer cell panel viability, ATPlite luminescence, 48 h; series mostly up to 57.5 µM
Summary of the method: as §1

[6] = test system: Tov112D; experiment: as above; conditions: Gynecologic cancer cell panel viability, ATPlite luminescence, 48 h; series mostly up to 57.5 µM
Summary of the method: as §1

[7] = test system: CASKI; experiment: as above; conditions: Gynecologic cancer cell panel viability, ATPlite luminescence, 48 h; series mostly up to 57.5 µM
Summary of the method: as §1

[8] = test system: OV90; experiment: as above; conditions: Gynecologic cancer cell panel viability, ATPlite luminescence, 48 h; series mostly up to 57.5 µM
Summary of the method: as §1

[9] = test system: Tov-21-G; experiment: as above; conditions: Gynecologic cancer cell panel viability, ATPlite luminescence, 48 h; series mostly up to 57.5 µM
Summary of the method: as §1

[10] = qHTS assay to identify inhibitors of the type 1 interferon - major histocompatibility complex class I in skeletal muscle: Counter screen cell viability and HiBit confirmation (AID 1347412); conditions: iHSKM muscle cells + IFN-b, HiBiT or CellTiter-Glo, 24 h; for activity change, negative = inhibition: at 45.9 µM (top of the series); also: potency is read from the fitted curve at half-maximal effect; as to activity change, negative = inhibition: % is scaled to controls: 0 for no effect and ±100 for the full control effect; as to all read-outs here: nearly all actives have a fitted effect of over 60% in size
Summary of the method: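 Luminescence read-out: Nano-Glo HiBiT lytic signal from C-terminally HiBiT-tagged HLA-B in CRISPR-edited human myoblasts, plus CellTiter Glo ATP as viability counter screen. IFN-beta 4.0 ng/ml; 24 hrs treatment at 37 C, 5% CO2.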

[11] = test system: C33A; experiment: Primary qHTS to identify gynecologic anti-cancer compounds using libraries of approved drugs and bioactive compounds (AID 1345084); conditions: Gynecologic cancer cell panel viability, ATPlite luminescence, 48 h; series mostly up to 57.5 µM; also: nearly all actives have a fitted effect of over 55% in size; also: potency is read from the fitted curve at half-maximal effect
Summary of the method: as §1

[12] = test system: astro; experiment: Drug repurposing screens with cells derived from glioblastoma tumor samples (AID 1345199); conditions: viability, ATP luminescence, 48 h; series mostly up to 45.9 µM; also: nearly all actives have a fitted effect of over 40% in size; also: potency is read from the fitted curve at half-maximal effect; as to activity, negative = cell killing: % is scaled to controls: 0 for no effect and ±100 for the full control effect
Summary of the method: (§2)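 Primary testing used CD133+ neurospheres from four GBM patients, seven concentrations, 48 h exposure and ATP-based viability; confirmation added three slower-growing patient lines.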

[13] = test system: PA-1; experiment: Primary qHTS to identify gynecologic anti-cancer compounds using libraries of approved drugs and bioactive compounds (AID 1345084); conditions: Gynecologic cancer cell panel viability, ATPlite luminescence, 48 h; series mostly up to 57.5 µM; also: nearly all actives have a fitted effect of over 55% in size; also: potency is read from the fitted curve at half-maximal effect
Summary of the method: as §1

[14] = qHTS assay for small molecule activators of the human pregnane X receptor (PXR) signaling pathway (AID 720659; call rule not given here; also: 0% is about no effect)
[15] = molecular target: Nuclear receptor subfamily 1 group I member 2 (Rattus norvegicus) (UniProt Q9R1A7); experiment: qHTS assay for small molecule activators of the rat pregnane X receptor (rPXR) signaling pathway (AID 651751; call rule not given here; also: 0% is about no effect); conditions: rPXR reporter cells, luciferase (One-Glo), 24 h
Chain of Nuclear receptor subfamily 1 group I member 2 (Rattus norvegicus) (Q9R1A7 whole entry, looked up): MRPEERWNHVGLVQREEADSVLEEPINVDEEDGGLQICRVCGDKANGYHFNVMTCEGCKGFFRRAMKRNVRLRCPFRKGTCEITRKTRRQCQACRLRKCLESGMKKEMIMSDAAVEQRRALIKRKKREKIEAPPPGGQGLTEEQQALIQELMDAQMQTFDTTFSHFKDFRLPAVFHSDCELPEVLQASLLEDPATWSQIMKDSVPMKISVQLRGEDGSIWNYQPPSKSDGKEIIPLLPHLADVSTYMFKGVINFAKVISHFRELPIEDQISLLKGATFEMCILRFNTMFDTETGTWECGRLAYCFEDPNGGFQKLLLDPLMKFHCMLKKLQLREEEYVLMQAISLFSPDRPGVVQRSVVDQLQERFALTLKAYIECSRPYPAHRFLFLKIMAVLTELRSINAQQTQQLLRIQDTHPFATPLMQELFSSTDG

[16] = Drug repurposing screens with cells derived from glioblastoma tumor samples (AID 1345199); conditions: GBM patient neurospheres viability, ATP luminescence, 48 h; also: nearly all actives have a fitted effect of over 40% in size; also: potency is read from the fitted curve at half-maximal effect; as to activity, negative = cell killing: % is scaled to controls: 0 for no effect and ±100 for the full control effect
Summary of the method: as §2

[17] = at 45.9 µM (top of the series), tumour line B
[18] = at 45.9 µM (top of the series), tumour line D
[19] = at 46.1 µM (top of the series), tumour line C
[20] = at 46 µM (top of the series), tumour line A

NC(=O)c1cnc(-c2ccc(C3(N)CCC3)cc2)c(-c2ccccc2)c1
inactive: Potency [1] | Potency [2] | Potency [3] | Potency [4] | Potency [6]
active: Potency [5] 28.2 µM

CC(C)n1nc(-c2ccc3oc(N)nc3c2)c2c(N)ncnc21
active: Potency [7] 2.24 µM | Potency [2] 12.6 µM | Potency [3] 0.316 µM | Potency [8] 0.316 µM | Potency [9] 0.316 µM | Potency ([10]; HiBiT) 0.0991 µM

O=C(CCCCCCC(=O)Nc1ccccc1)NO
inactive: activity change, negative = inhibition ([10]; Viability) 2.12%
active: Potency [11] 6.31 µM and 14.1 µM | Potency [1] 7.08 µM and 12.6 µM | Potency [2] 8.91 µM and 10 µM | Potency [4] 3.98 µM and 8.91 µM | Potency [5] 3.16 µM and 12.6 µM | Potency [9] 11.2 µM and 5.01 µM | Potency [6] 7.08 µM and 11.2 µM | Potency [12] 10 µM and 8.91 µM | Potency ([10]; HiBiT) 3.52 µM

COc1cc(Nc2ncc(F)c(Nc3ccc4c(n3)NC(=O)C(C)(C)O4)n2)cc(OC)c1OC
active: Potency [7] 11.2 µM | Potency [2] 31.6 µM | Potency [5] 15.8 µM | Potency ([10]; HiBiT) 1.25 µM
inactive: Potency [11] | Potency [1] | Potency [3] | Potency [4] | activity change, negative = inhibition ([10]; Viability) -9.37%

CC1=C(/C=C/C(C)=C/C=C/C(C)=C/C(=O)Nc2ccc(O)cc2)C(C)(C)CCC1
inactive: outcome [14]
active: Potency [11] 7.94 µM | Potency [3] 20 µM | Potency [8] 31.6 µM | Potency [13] 4.47 µM | Potency [9] 20 µM | Potency [12] 11.2 µM

O=c1c(-c2ccc(O)cc2)coc2cc(O)ccc12
inactive: max response [15] 6.21% and 11.9%

O=C(O)c1cc(O)c2c(c1)C(=O)c1cccc(O)c1C2=O
inactive: max response [15] -2.8% | outcome [14]

O=c1cc(CN2CCOCC2)occ1OCCCCCSc1ccnc2cc(C(F)(F)F)ccc12
active: Potency [3] 31.6 µM
inactive: Potency [9] | Potency [6]

COc1ccc(Cc2nccc3cc(OC)c(OC)cc23)cc1OC
inactive: activity change, negative = inhibition ([10]; HiBiT) -26.2% | activity change, negative = inhibition ([10]; Viability) -0.43%

COc1ncc(-c2ccc3nccc(-c4ccnnc4)c3c2)cc1NS(=O)(=O)c1ccc(F)cc1F
active: Potency [2] 0.631 µM | Potency [3] 0.1 µM | Potency [4] 25.1 µM | Potency [8] 3.55 µM | Potency [13] 0.355 µM | Potency [9] 12.6 µM

CO[C@H]1C(=O)[C@]2(C)[C@@H](OC)C[C@H]3OC[C@@]3(OC(C)=O)[C@H]2[C@H](OC(=O)c2ccccc2)[C@]2(O)C[C@H](OC(=O)[C@H](O)[C@@H](NC(=O)OC(C)(C)C)c3ccccc3)C(C)=C1C2(C)C
inactive: activity change, negative = inhibition ([10]; Viability) -18.6%

Cc1nnc(C(C)C)n1C1C[C@H]2CC[C@@H](C1)N2CC[C@H](NC(=O)C1CCC(F)(F)CC1)c1ccccc1 (stereo partly drawn)
inactive: activity, negative = cell killing [16, 17] -4.81% | activity, negative = cell killing [16, 18] -11.6% | activity, negative = cell killing [16, 19] 5.31% | Potency [12]

NC[C@@H]1O[C@@H](O[C@H]2[C@@H](O)[C@H](O[C@@H]3[C@@H](O)[C@@H](N)C[C@H](N)[C@H]3O[C@H]3O[C@H](CN)[C@@H](O)[C@@H](O)[C@H]3N)O[C@H]2CO)[C@H](N)[C@@H](O)[C@@H]1O
inactive: activity, negative = cell killing [16, 17] 5.16% | activity, negative = cell killing [16, 18] 4.28% | activity, negative = cell killing [16, 20] -29.1% | activity, negative = cell killing [16, 19] 9.32% | Potency [12]

O=C(Nc1cccc(Br)c1)c1cccc(S(=O)(=O)N2CCCCCC2)c1
inactive: Potency [2] | Potency [4] | Potency [9] | Potency [6]

NS(=O)(=O)c1ccc(NC2=CC(=O)c3ccccc3C2=O)cc1
active: Potency ([10]; HiBiT) 3.52 µM | Potency ([10]; Viability) 4.97 µM

COc1ccc(-c2nc(N3CCOCC3)c3sc(CN(C)c4ncc(C(=O)NO)cn4)cc3n2)cn1
active: Potency ([10]; HiBiT) 0.0279 µM

O=C1c2ccccc2-[n+]2ccc3c([nH]c4ccccc43)c21
active: Potency ([10]; HiBiT) 1.57 µM | Potency ([10]; Viability) 2.22 µM

Cc1ccc(C(=O)Nc2cccc(C(F)(F)F)c2)cc1Nc1nc(-c2cccnc2)nc2c1cnn2C
inactive: activity change, negative = inhibition ([10]; HiBiT) -9.48% | activity change, negative = inhibition ([10]; Viability) -7.92%

c1ccc2c(-c3cnn4cc(-c5ccc(N6CCNCC6)cc5)cnc34)ccnc2c1
active: Potency ([10]; HiBiT) 7.87 µM

Oc1ccc(C2CCN(c3ccnc4ccccc34)CC2)cc1O
inactive: activity change, negative = inhibition ([10]; Viability) -0.0528%

Cc1cnc(C(=O)O)c[n+]1[O-]
inactive: activity, negative = cell killing [16, 17] -12.7% and -17.2% and -5.56% | activity, negative = cell killing [16, 18] -2.04% and 1.27% and -4.74% | activity, negative = cell killing [16, 20] -14.3% and -47.1% | activity, negative = cell killing [16, 19] -29.9% and -17.2% and -16.5% | Potency [12]

CN1[C@@H]2CCC[C@@H]1CC(NC(=O)c1nn(C)c3ccccc13)C2 (stereo partly drawn)
inactive: activity, negative = cell killing [16, 17] 0.357% | activity, negative = cell killing [16, 18] 2.65% | activity, negative = cell killing [16, 19] -11.6% | Potency [12]
active: Potency ([16]; tumour line A) 12.6 µM

O=c1c(O)c(-c2ccc(O)cc2)oc2cc(O)cc(O)c12
inactive: max response [15] 0.424% and -1.67%

CC1(C)O[C@H]2C[C@@H]3[C@H]4CCC5=CC(=O)C=C[C@]5(C)[C@@]4(F)[C@@H](O)C[C@]3(C)[C@]2(C(=O)CO)O1
inactive: activity, negative = cell killing [16, 17] -4.78% | activity, negative = cell killing [16, 18] 5.68% | activity, negative = cell killing [16, 20] -11.2% | activity, negative = cell killing [16, 19] 3.17% | Potency [12]

CCOC(=O)O[C@]1(C(=O)OCCl)CC[C@@H]2[C@H]3CCC4=CC(=O)C=C[C@]4(C)[C@@H]3[C@@H](O)C[C@@]21C
inactive: activity, negative = cell killing [16, 17] -4.15% | activity, negative = cell killing [16, 18] 8.73% | activity, negative = cell killing [16, 20] -8.19% | activity, negative = cell killing [16, 19] 1.62% | Potency [12]

CC(C(=O)O)c1ccc(-c2ccccc2)c(F)c1 (stereo not drawn)
inactive: activity, negative = cell killing ([16]; at 20 µM (top of the series), tumour line C) -24.7% | activity, negative = cell killing ([16]; at 21.2 µM (top of the series), tumour line B) -12.6% | activity, negative = cell killing ([16]; at 21.2 µM (top of the series), tumour line D) -11% | activity, negative = cell killing ([16]; at 21.3 µM (top of the series), tumour line A) -20.3% | Potency [12]

N#C[C@H]1C[C@H]2C[C@@H]2N1C(=O)[C@@H](N)C12CC3CC(CC(O)(C3)C1)C2
inactive: activity, negative = cell killing [16, 17] -2.78% | activity, negative = cell killing [16, 18] -16.4% | activity, negative = cell killing [16, 20] -21.1% | activity, negative = cell killing [16, 19] 4.9% | Potency [12]

NS(=O)(=O)c1cccc2c1C(=O)c1cccc(O)c1C2=O
active: Potency ([10]; HiBiT) 0.557 µM | Potency ([10]; Viability) 0.496 µM
